# Test results from PubChem BioAssay.
# Calls of active or inactive are those of the source.
# How the values were obtained:
# [1] = E. coli DRC41 culture turbidity changes, primary screen, E. coli filamentation inducer project, strain DRC41, OD650, 48 h (AID 1152);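 note: E. coli MC1000 strain DRC41 lacking acrAB efflux pump and sulA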; conditions: E. coli DRC41 (acrAB sulA), higher = more signal, called active from +8 up or from −8 down
# [2] = small-molecule binders of probe aLefty1, primary screen, biochemical, small-molecule microarray, 635/667 nm fluorescence (AID 1153); conditions: higher = more signal;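 note: score merges spot fluorescence with signal-to-noise ratio from the scanned slide images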
# [3] = PSAC antagonists in infected red cells, primary screen, cell-based, P. falciparum Indochina, OD700, 1 h (AID 1154); conditions: P. falciparum Indochina infected RBC osmotic lysis, higher = more signal, called active from +8 up or from −8 down
# [4] = PSAC antagonists in infected red cells, primary screen, cell-based, P. falciparum Indochina, OD700, 2 h (AID 1155);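 note: lysis reports solute entry through the parasite surface anion channel PSAC; channel blockers reduce lysis of infected cells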; conditions: P. falciparum Indochina infected erythrocytes, osmotic lysis OD700; higher = more signal, called active from +8 up or from −8 down
# [5] = osmotic lysis modulators in infected erythrocytes, primary screen, PSAC antagonist project, cell-based, P. falciparum Indochina, OD700, 3 h (AID 1156); conditions: higher = more signal, called active from +8 up or from −8 down
# [6] = PSAC antagonists in infected red cells, primary screen, cell-based, P. falciparum Indochina, OD700, 18 h (AID 1157); conditions: P. falciparum Indochina infected erythrocytes, osmotic lysis OD700, 18 h; higher = more signal, called active from +8 up or from −8 down
# [7] = modulators of S6 phosphorylation in cells, primary screen, cell-based, A549, cytoblot, luminescence, serum-stimulated (AID 1158); conditions: A549 phospho-S6 cytoblot, 5 h, higher = more signal;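 note: serum-stimulated A549 lung adenocarcinoma cells; signal is phosphorylated S6 detected by cytoblot immunostaining with HRP secondary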
# [8] = biological target: NADPH oxidase 2 (Homo sapiens) (UniProt P04839); experiment: NOX2-dependent H2O2 signal modulators, primary screen, NOX inhibitor project, cell-based, HEK293-NOX2, PMA-stimulated, Amplex Red fluorescence (AID 1159); conditions: 45 min, higher = more signal, called active from +8 up or from −8 down; note: test concentration not given here
# NADPH oxidase 2 (Homo sapiens), sequence (P04839 whole entry, looked up): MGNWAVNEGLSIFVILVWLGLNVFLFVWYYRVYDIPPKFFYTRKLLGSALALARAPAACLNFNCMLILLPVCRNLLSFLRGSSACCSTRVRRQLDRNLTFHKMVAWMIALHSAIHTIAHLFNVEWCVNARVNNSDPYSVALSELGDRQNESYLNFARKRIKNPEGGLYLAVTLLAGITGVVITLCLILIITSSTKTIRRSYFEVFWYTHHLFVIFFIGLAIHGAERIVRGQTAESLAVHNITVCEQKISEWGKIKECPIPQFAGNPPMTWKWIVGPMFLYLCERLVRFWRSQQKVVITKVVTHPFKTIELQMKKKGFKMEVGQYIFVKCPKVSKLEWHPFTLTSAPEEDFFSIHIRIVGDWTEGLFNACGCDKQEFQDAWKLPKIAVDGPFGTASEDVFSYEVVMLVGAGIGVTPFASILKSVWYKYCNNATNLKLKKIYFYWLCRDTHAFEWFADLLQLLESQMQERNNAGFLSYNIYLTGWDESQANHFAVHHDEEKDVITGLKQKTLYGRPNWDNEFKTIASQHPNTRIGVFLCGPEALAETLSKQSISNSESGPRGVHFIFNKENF
# [9] = biological target: NADPH oxidase 4 (Homo sapiens) (UniProt Q9NPH5); experiment: NOX4-dependent H2O2 signal modulators, primary screen, NOX inhibitor project, cell-based, HEK293-NOX4, tetracycline-induced, Amplex Red fluorescence (AID 1160); conditions: 45 min, higher = more signal, called active from +8 up or from −8 down
# NADPH oxidase 4 (Homo sapiens), sequence (Q9NPH5 whole entry, looked up): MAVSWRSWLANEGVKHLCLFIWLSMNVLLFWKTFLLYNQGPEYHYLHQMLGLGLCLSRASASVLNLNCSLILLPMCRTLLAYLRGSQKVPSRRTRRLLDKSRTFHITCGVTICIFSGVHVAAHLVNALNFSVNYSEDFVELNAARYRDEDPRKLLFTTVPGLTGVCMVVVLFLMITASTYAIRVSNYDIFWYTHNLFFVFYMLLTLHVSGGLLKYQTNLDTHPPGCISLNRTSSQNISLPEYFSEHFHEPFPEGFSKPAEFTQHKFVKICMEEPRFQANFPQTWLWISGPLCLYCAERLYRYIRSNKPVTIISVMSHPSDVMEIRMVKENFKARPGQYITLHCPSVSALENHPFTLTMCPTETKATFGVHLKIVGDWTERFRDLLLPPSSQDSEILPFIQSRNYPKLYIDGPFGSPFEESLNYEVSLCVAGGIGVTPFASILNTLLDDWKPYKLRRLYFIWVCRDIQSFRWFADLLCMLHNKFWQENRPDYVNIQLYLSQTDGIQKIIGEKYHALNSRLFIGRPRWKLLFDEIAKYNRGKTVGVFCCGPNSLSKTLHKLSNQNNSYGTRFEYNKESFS
# [10] = biological target: NADPH oxidase 5 (Homo sapiens) (UniProt Q96PH1); experiment: NOX5-dependent H2O2 signal modulators, primary screen, NOX inhibitor project, cell-based, HEK293-NOX5, Amplex Red fluorescence (AID 1161); conditions: HEK293-NOX5, ionomycin, 45 min, higher = more signal
# NADPH oxidase 5 (Homo sapiens), sequence (Q96PH1 whole entry, looked up): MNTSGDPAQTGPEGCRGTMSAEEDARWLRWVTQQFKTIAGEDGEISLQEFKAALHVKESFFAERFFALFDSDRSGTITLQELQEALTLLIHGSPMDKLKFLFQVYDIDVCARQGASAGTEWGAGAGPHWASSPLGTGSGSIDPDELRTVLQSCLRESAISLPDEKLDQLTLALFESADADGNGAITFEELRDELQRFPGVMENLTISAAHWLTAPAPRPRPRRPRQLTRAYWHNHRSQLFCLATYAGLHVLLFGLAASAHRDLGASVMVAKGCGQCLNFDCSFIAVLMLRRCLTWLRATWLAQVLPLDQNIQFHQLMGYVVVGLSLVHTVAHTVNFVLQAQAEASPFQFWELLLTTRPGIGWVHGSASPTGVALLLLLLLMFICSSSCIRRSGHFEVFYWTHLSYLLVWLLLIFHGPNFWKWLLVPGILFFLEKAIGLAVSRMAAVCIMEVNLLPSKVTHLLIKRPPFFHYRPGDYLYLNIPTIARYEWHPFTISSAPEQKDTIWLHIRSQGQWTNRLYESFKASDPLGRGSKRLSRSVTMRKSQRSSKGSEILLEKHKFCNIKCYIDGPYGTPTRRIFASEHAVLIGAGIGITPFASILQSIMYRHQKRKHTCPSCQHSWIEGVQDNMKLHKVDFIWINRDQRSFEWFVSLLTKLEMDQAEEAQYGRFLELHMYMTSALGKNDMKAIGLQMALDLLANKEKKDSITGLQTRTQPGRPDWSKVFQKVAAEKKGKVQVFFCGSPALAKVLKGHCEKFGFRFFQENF
# [11] = A549 cell viability effects, profiling panel, calcein-AM fluorescence, 48 h, basal (AID 1162); conditions: higher = more signal; note: test concentration not given here
# [12] = adipocyte viability effects, profiling panel, cell-based, 3T3-L1 adipocytes, calcein-AM fluorescence, 48 h, basal (AID 1163); conditions: 3T3-L1 adipocytes viability, higher = more signal; note: test concentration not given here
# [13] = HepG2 cell viability effects, profiling panel, calcein-AM fluorescence, 48 h, basal (AID 1164); conditions: higher = more signal; note: test concentration not given here
# [14] = MM1S cell viability effects, profiling panel, calcein-AM fluorescence, 48 h, basal (AID 1165); conditions: higher = more signal;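 note: viability of MM1S multiple myeloma cells under basal unstimulated conditions; test concentration not given here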
# [15] = basal RPMI8226 viability, no added stimulus, profiling panel, cell-based, calcein-AM fluorescence, 48 h, PK04 Diversity Set (AID 1166); conditions: RPMI8226 myeloma viability, higher = more signal;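 note: cells grown under basal conditions without added stimulus; test concentration not given here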
# [16] = basal HepG2 mitochondrial membrane potential changes, profiling panel, cell-based, JC-1 fluorescence, 24 h, 100 nL compound (AID 1167); conditions: higher = more signal; note: test concentration not given here
# [17] = basal 3T3-L1 adipocyte mitochondrial potential changes, profiling panel, cell-based, JC-1 fluorescence, 3T3-L1 adipocytes, 24 h, 100 nL compound (AID 1168); conditions: JC-1 mitochondrial fluorescence, higher = more signal, called active from +8 up or from −8 down; note: test concentration not given here
# [18] = basal RPMI8226 mitochondrial membrane potential changes, profiling panel, cell-based, JC-1 fluorescence, 24 h, 100 nL compound (AID 1169); conditions: RPMI8226 myeloma, JC-1 mitochondrial potential fluorescence, higher = more signal; note: test concentration not given here
# [19] = basal MM1S mitochondrial membrane potential changes, profiling panel, cell-based, JC-1 fluorescence, 24 h, 100 nL compound (AID 1170); conditions: higher = more signal; note: test concentration not given here
# [20] = A549 lung cancer cell viability effects, profiling panel, resazurin fluorescence, 24 h, PK04 Diversity Set (AID 1171); conditions: higher = more signal, called active from +8 up or from −8 down; note: test concentration not given here
SMILES,z-score [1],composite z-score [2],z-score [3],z-score [4],z-score [5],z-score [6],z-score [7],z-score [8],z-score [9],z-score [10],z-score [11],z-score [12],z-score [13],z-score [14],z-score [15],z-score [16],z-score [17],z-score [18],z-score [19],z-score [20]
CC=CC(O)C1C=CC2C(=O)N(C)C(=O)C2N1N1CCCCC1 (stereo not given),-1.81 (inactive),-0.0359,0.974 (inactive),1.18 (inactive),-0.343 (inactive),0.801 (inactive),-1.01,-0.605 (inactive),-0.473 (inactive),-1.96,-0.0516,-2.06,-0.843,-0.714,-0.922,-1.52,-1.36 (inactive),-0.615,-0.00172,-0.232 (inactive)
CC(C)(C)N1CC=CC23O[C@@H]4C=CCOC(=O)[C@@H]4[C@H]2C(=O)N(CCCO)[C@@H]3C1=O (stereo not given in full),0.799 (inactive),-0.429,-0.103 (inactive),-0.831 (inactive),0.858 (inactive),-1.53 (inactive),0.364,-0.693 (inactive),-0.00336 (inactive),-1.09,0.495,1.55,-0.0446,0.656,-0.664,-0.57,-0.272 (inactive),-0.379,0.745,-0.89 (inactive)
C[n+]1ccc(CCCO)cc1,-0.885 (inactive),0.33,0.599 (inactive),-0.0234 (inactive),1.87 (inactive),0.131 (inactive),-0.283,0.176 (inactive),-0.435 (inactive),-1.72,-0.566,0.927,-0.96,0.375,-1.77,-0.0921,-0.321 (inactive),-0.502,0.0343,-1.15 (inactive)
C=CCN1C(=O)[C@@]2(CCC(=O)OC(C)(C)C)N=C(c3ccc(OCCCO)cc3)O[C@H]2c2ccccc21,0.46 (inactive),0.466,36.7 (active),36.3 (active),3.79 (inactive),13.2 (active),0.0444,-2.82 (inactive),0.413 (inactive),-0.917,-1.22,0.28,-2.35,-3.59,-3.97,-1.62,2.8 (inactive),-1.19,-2.57,-1.66 (inactive)
CON(C)C(=O)C=C1C[C@@H](c2cccc(Cl)c2)O[C@@H](c2cccc(Cl)c2)O1,-0.511 (inactive),-0.0035,9.13 (active),2.17 (inactive),-1.24 (inactive),1.47 (inactive),0.178,-0.0563 (inactive),-0.986 (inactive),0.0304,-1.5,0.559,-2.18,-2.44,-4.18,3.67,0.748 (inactive),-1.09,-1.16,2.23 (inactive)
COC(=O)C[C@H]1O[C@]2(C(=O)N(C)c3ccccc32)[C@@H](C)[C@@H]1[Si](C)(C)c1ccc(C)cc1,1.6 (inactive),-0.0789,2.58 (inactive),0.894 (inactive),0.0094 (inactive),0.426 (inactive),0.559,0.626 (inactive),0.00059 (inactive),-1.59,-1.55,0.163,-0.151,-1.5,-4.12,-0.39,0.329 (inactive),-0.991,0.413,-0.447 (inactive)
CC(C)CNC(=O)[C@@]1(c2ccc([N+](=O)[O-])cc2)CC(=O)N(C2CCCCC2)[C@@H]1c1ccc(CO)cc1I,-0.826 (inactive),0.213,10.8 (active),2.15 (inactive),3.67 (inactive),0.794 (inactive),-0.183,0.685 (inactive),0.486 (inactive),1.74,0.304,0.13,-0.108,-2,-0.317,1.15,-0.472 (inactive),-0.296,0.0603,1.02 (inactive)
C=CCN1C(=O)[C@]2(CC=C)N=C(c3ccc(OCCCO)cc3)O[C@@H]2c2ccccc21,0.987 (inactive),0.544,33.2 (active),34.2 (active),2.64 (inactive),10.6 (active),-0.112,-1.13 (inactive),1.08 (inactive),1.09,-1.23,0.931,-1.82,-3.48,-3.86,-1.12,2.63 (inactive),-1.16,-2.38,-1.95 (inactive)
C=CCNC(=O)[C@@H]1[C@H]2C(=O)O[C@H](c3ccccc3)[C@H](c3ccccc3)N2[C@H](c2ccc(OCCO)cc2)[C@@]12C(=O)N(C(=O)OCCOC)c1ccc(C#CC3=CCCCC3)cc12,-0.892 (inactive),0.173,6.2 (inactive),2.12 (inactive),0.669 (inactive),1.46 (inactive),0.0846,1.13 (inactive),-0.0729 (inactive),1.69,-0.549,-0.354,0.0468,-1.45,-1.59,-0.893,-0.0381 (inactive),-0.814,-1.57,-1.01 (inactive)
